PubChem BioAssay AID624058 (Broad Institute, 2012)
Inconclusive results are not listed. How the calls were made is not given here.

test: P. aeruginosa growth delay with metal chelator, dose response, OD600, EDDHA, ATCC 15692, cherry-pick, set 2 (AID 624058); settings: P. aeruginosa ATCC 15692 with EDDHA, OD600, 24-30 h; series mostly up to 50 µM; growth inhibition: at the top concentration

Growth inhibition, inactive:
Cc1ccc(S(=O)c2ccc(C)cc2)cc1 22.7%, CCOC(=O)/C=C(\C)Sc1cc(=O)oc2ccccc12 19.5%, O=C1C2C(C(=O)N1Cc1ccco1)C1C=CC2C12CC2 (centres undefined) 40%, N#C/C(=C/c1ccco1)c1nc2ccccc2s1 31.8%, CCOC(=O)N1CCN(c2ccc(Cl)cc2)CC1 -3.24%, Cn1cccc1C(C#N)c1cccc(F)c1C#N (centres undefined) -7.44% [at 16 µM], O=[N+]([O-])c1ccc(N2CCCCC2)nc1 4.26%, COc1ccccc1C(C#N)c1cccc(Cl)n1 (centres undefined) 8.34%, O=CN(c1ccccc1)c1ccc2ccccc2c1 11.5%, CCOC(=O)c1ccc(-c2ccc(CO)o2)cc1 14%, O=[N+]([O-])c1ccc(N2CCCC2)nc1 53.4%, CCOc1ccc(-n2cccc2C=O)cc1 38.6%, CCCNS(=O)(=O)c1ccc(OC)c(Cl)c1Cl 11.6%, N#Cc1cc(-c2ccccc2)cnc1Cl 30.5%
